Assay [1] in a line: qHTS for Inhibitors of the Aldehyde Dehydrogenase Family (ALDH1A2, ALDH1A3, ALDH2, ALDH3A1) (AID 2061307). Further: nearly all actives have a fitted effect of over 50% in size. On Potency: test system not described further here; potency means the concentration at half of the fitted maximal effect.
The target in assay [2] is Aldehyde dehydrogenase, mitochondrial (Homo sapiens) (UniProt P05091). As to the kind of experiment: qHTS for Inhibitors of the Aldehyde Dehydrogenase Family (ALDH2) Primary screen (AID 2061308). Further: nearly all actives have a fitted effect of over 55% in size. Background: Quantitative high-throughput screening tests each substance at several concentrations.
The target in assay [3] is Retinaldehyde dehydrogenase 3 (Homo sapiens) (UniProt P47895). As to the kind of experiment: qHTS for Inhibitors of the Aldehyde Dehydrogenase Family (ALDH1A3) Primary screen (AID 2061315).
Assay [4] has as its target Aldehyde dehydrogenase 1A1 (Homo sapiens) (UniProt P00352). As to the kind of experiment: qHTS for Inhibitors of the Aldehyde Dehydrogenase Family (ALDH1A1) Confirmatory screens (AID 2061316). Further: nearly all actives have a fitted effect of over 65% in size. Further: potency means the concentration at half of the fitted maximal effect.
The target in assay [5] is Retinaldehyde dehydrogenase 3 (Homo sapiens) (UniProt P47895). As to the kind of experiment: qHTS for Inhibitors of the Aldehyde Dehydrogenase Family (ALDH1A3) Confirmatory screens (AID 2061311). Further: nearly all actives have a fitted effect of over 60% in size. Further: potency means the concentration at half of the fitted maximal effect.
Assay [6] addresses Retinal dehydrogenase 2 (Homo sapiens) (UniProt O94788). As to the kind of experiment: qHTS for Inhibitors of the Aldehyde Dehydrogenase Family (ALDH1A2) Confirmation screens (AID 2061314). Further: nearly all actives have a fitted effect of over 65% in size. Further: potency means the concentration at half of the fitted maximal effect.

Structures are written as SMILES. Inconclusive results are not listed. Active and inactive are the calls of the source. The call rests on the fitted dose curve; in most records, active means well fitted curve in the direction sought with a large enough effect; inconclusive means small, poorly fitted or top-dose-only effect, or another doubt; inactive means no such curve, though single readings can be large; an effect the other way counts as inactive or inconclusive.

As for `COC(=O)c1ccc(O)c2ncc(-c3ccc(C(=O)N4CCNCC4)cc3)cc12`, the Potency result in assay [1], in assay [2], in assay [3] and in assay [4] was “inactive” in each case.

Regarding `COc1cc(NS(=O)(=O)c2cccc([N+](=O)[O-])c2)c2ncccc2c1`, the Potency in assay [1] is 11.3 µM (active); in assay [5], 5.65 µM (active); in assay [6] it was 3.18 µM (active).

As for `Cn1sc(=O)n(Cc2ccccc2)c1=O`, the Potency in assay [1] is 10.1 µM (active); in assay [5] it was 12.7 µM (active); in assay [6], 8.96 µM (active); in assay [4], 0.283 µM (active).

As to `N#Cc1nc(-c2ccc(COc3ccccc3)o2)oc1N1CCN(c2ccccc2)CC1`, the Potency entry in assay [1] and in assay [5] was “inactive” each time.

For `CN(C)c1ccc(-c2cc[nH]c(=O)c2N)cc1`, the Potency in assay [1] was 12.7 µM (active); in assay [5], 20.1 µM (active); in assay [6] it was 0.225 µM (active); in assay [4], 4 µM (active). Further, the Potency result in assay [3] is “inactive”.

With `CN1CCN(c2ccc(NC(=O)CN(C)Cc3c(O)ccc4ccccc34)cc2)CC1`, the Potency in assay [1] is 7.12 µM (active); in assay [5], 22.5 µM (active); in assay [6], 7.12 µM (active); in assay [4] it was 5.04 µM (active). In assay [3], the Potency entry is “inactive”.

For the compound `O=C(O)c1ccc2c(c1)C(=O)N(CCc1ccc(O)cc1)C2=O`, the Potency entry in assay [1], in assay [5], in assay [6], in assay [3] and in assay [4] was “inactive” each time.

As for `O=C(Cc1ccc(F)cc1)Nc1cccc(-c2nc3cccnc3s2)c1`, the Potency entry in assay [1], in assay [5], in assay [6] and in assay [4] was “inactive” in each case.

Consider `CC(=O)Nc1sc2c(c1-c1csc3ccccc13)CCNC2`, for which the Potency result in assay [1], in assay [5] and in assay [3] was “inactive” each time. Also, in assay [6], the Potency is 15.9 µM (active).

For the compound `CCOC(=O)c1[nH]c2c(c1C)C(=S)CC(c1ccco1)C2` (stereo unspecified), the Potency was 8.96 µM (active) in assay [1], 12.7 µM (active) in assay [5], 12.7 µM (active) in assay [6] and 2.01 µM (active) in assay [4]. The Potency entry in assay [3] was “inactive”.

For `CCOC(=O)C1CCN(C(=O)C(C)(C)NC(=O)Nc2ccc(N(C)C)cc2)CC1`, the Potency entry in assay [1] is “inactive”. The Potency in assay [5] was 14.2 µM (active); in assay [6], 12.7 µM (active).

In the case of `CCOC(=O)c1c(C)n(-c2ccc(OC)cc2)c2ccc(OC(=O)COc3ccccc3)cc12`, the Potency entry in assay [1], in assay [5], in assay [6] and in assay [4] was “inactive” in each case.

For the compound `O=S1(=O)N=C(Oc2cccc3ccccc23)c2ccccc21`, the Potency was 2.83 µM (active) in assay [1], 5.04 µM (active) in assay [5] and 12.7 µM (active) in assay [6].

Regarding `O=C1Cc2cc(S(=O)(=O)N3CCNCC3)ccc2N1`, the Potency result in assay [1], in assay [5] and in assay [3] was “inactive” in each case. Further, the Potency in assay [6] is 17.9 µM (active).

Consider `CC(C)(C)c1ccc(S(=O)(=O)c2cnc(SCC(=O)Nc3ccc(F)c(Cl)c3)[nH]c2=O)cc1`, for which the figures for the Potency in assay [1], in assay [6] and in assay [4] were 12.7 µM (active), 14.2 µM (active) and 0.634 µM (active), respectively. Moreover, the Potency result in assay [5] and in assay [3] was “inactive” throughout.

`O=C1Nc2cc(Cl)ccc2/C1=C\c1cc(Cl)c(O)c(Cl)c1`: the Potency is 3.57 µM (active) in assay [1], 25.2 µM (active) in assay [6] and 22.5 µM (active) in assay [4]. Moreover, the Potency result in assay [5] and in assay [3] was “inactive” in each case.

Take `CC(=O)c1c(C)n(-c2ccc(Cl)cc2)c2ccc(OC(=O)COc3ccccc3)cc12`: the Potency entry in assay [1], in assay [5], in assay [6] and in assay [4] was “inactive” each time.

With `CC(=O)c1ccc(N2CCN(C(=O)CCS(=O)(=O)c3ccc4c(c3)oc(=O)n4C)CC2)cc1`, in assay [1], the Potency entry is “inactive”. Further, the Potency in assay [5] is 16.2 µM (active).

In the case of `Cc1ccc(-c2cc(C(=O)NCc3cccc(F)c3)nn3cnnc23)cc1`, the Potency in assay [1] and in assay [5] was 8.91 µM (active) in each case. The Potency entry in assay [6] is “inactive”.

As to `COc1cccc(CNC(=O)c2ccc3c(c2)sc2nc(-c4ccccc4)cn23)c1OC`, the Potency entry in assay [1], in assay [5] and in assay [6] was “inactive” each time.

Consider `Cc1sc(NC(=O)Cc2ccc3c(c2)OCO3)nc1-c1ccc2c(c1)CCN2`, for which the Potency in assay [1] was 20.1 µM (active); in assay [5], 12.7 µM (active); in assay [6] it was 4 µM (active); in assay [4], 3.18 µM (active). Further, the Potency entry in assay [3] was “inactive”.

On to `CCC(=O)Nc1ccc(S(=O)(=O)NCc2ccc3c(c2)CCN3C(=O)c2ccc(C)cc2)cc1`, for which the Potency result in assay [1], in assay [5] and in assay [6] was “inactive” each time.

For `COc1ccc(-c2nc(CCNC(=O)c3c(F)cccc3Cl)cs2)cc1`, the Potency result in assay [1], in assay [5], in assay [6] and in assay [4] was “inactive” each time.

With `Cc1ccc(S(=O)(=O)Nc2cnccc2C(=O)Nc2nc(C(=O)O)cs2)cc1`, the Potency entry in assay [1], in assay [6] and in assay [3] was “inactive” throughout. The Potency in assay [5] was 20.1 µM (active).

Consider `CC(C)CCN(C)Cc1ccc(-c2ccccc2)cc1`, for which the Potency in assay [1] is 25.1 µM (active); in assay [5], 4.19 µM (active). In assay [6], the Potency result was “inactive”.

For `COc1ccc(C(=O)N(Cc2ccco2)Cc2ccco2)c(O)c1`, the Potency was 0.891 µM (active) in assay [1], 17.9 µM (active) in assay [6] and 7.12 µM (active) in assay [4]. Also, the Potency result in assay [5] and in assay [3] was “inactive” throughout.

Regarding `CN(C)c1cccc(-c2cnc(N3CCC(c4ncc[nH]4)CC3)s2)c1`, the Potency in assay [1] was 10.1 µM (active); in assay [5], 4 µM (active); in assay [4], 0.201 µM (active). Further, the Potency entry in assay [6] and in assay [3] was “inactive” each time.

Consider `O=C(O)CN1C(=O)/C(=C/c2ccc(-c3cccc(Cl)c3)o2)SC1=S`, for which the Potency in assay [1] was 11.3 µM (active); in assay [6] it was 22.5 µM (active); in assay [4], 7.98 µM (active). The Potency result in assay [5] and in assay [3] was “inactive” in each case.

The record behind these values is PubChem BioAssay (NCATS).
